Consider 12 molecules from PubChem BioAssay (NCATS).

Molecules are shown by their SMILES. Where “and” joins values, the source holds several entries; their conditions need not be identical. Identical values can stand only once. A number with no mark means an inactive call. Inconclusive results are not listed. Calls of active or inactive are those of the source. Unless noted, calls follow the shape of the dose curve; as a rule, active = well fitted curve in the direction sought with a large enough effect; inconclusive = small, poorly fitted or top-dose-only effect, or another doubt; inactive = no such curve, though single readings can be large; an effect the other way counts as inactive or inconclusive.

One experiment concerns CAOV3. The experiment is described as follows: Primary qHTS to identify gynecologic anti-cancer compounds using libraries of approved drugs and bioactive compounds (AID 1345084). Also: nearly all actives have a fitted effect of over 55% in size. Also: potency is read from the fitted curve at half-maximal effect. As to conditions: Gynecologic cancer cell panel viability, ATPlite luminescence, 48 h; series mostly up to 57.5 µM. In outline:
(§1)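 Five-concentration response, 48 h; readout is ATP-driven luciferase luminescence.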

A further experiment has as its system Es-2. Described as above. The settings on record: Gynecologic cancer cell panel viability, ATPlite luminescence, 48 h; series mostly up to 57.5 µM. Put shortly:
as §1
In general terms: Cellular ATP, detected with luciferase, serves as a proxy for viable cell number.

A further experiment relates to HeLa. The experiment is described as above. As to conditions: Gynecologic cancer cell panel viability, ATPlite luminescence, 48 h; series mostly up to 57.5 µM. In outline: as §1
The subject of the next experiment is Hek293T. Described as above. The settings on record: Gynecologic cancer cell panel viability, ATPlite luminescence, 48 h, control line for the selectivity index; series mostly up to 57.5 µM. In outline:
as §1

The next experiment relates to JEG-3. The description is as above. The settings on record: Gynecologic cancer cell panel viability, ATPlite luminescence, 48 h; series mostly up to 57.5 µM. In outline:
as §1

The next experiment relates to OV90. Described as above. As to conditions: Gynecologic cancer cell panel viability, ATPlite luminescence, 48 h; series mostly up to 57.5 µM. Put shortly:
as §1

A further experiment deals with PA-1. The experiment is described as above. The settings on record: Gynecologic cancer cell panel viability, ATPlite luminescence, 48 h; series mostly up to 57.5 µM. In outline: as §1
The subject of a further experiment is Tov-21-G. Described as above. As to conditions: Gynecologic cancer cell panel viability, ATPlite luminescence, 48 h; series mostly up to 57.5 µM. Put shortly:
as §1

The next experiment has as its system Tov112D. Described as above. The settings on record: Gynecologic cancer cell panel viability, ATPlite luminescence, 48 h; series mostly up to 57.5 µM. In outline: as §1
Experiment [1] is described as follows: Drug repurposing screens with cells derived from glioblastoma tumor samples (AID 1345199). Also: nearly all actives have a fitted effect of over 40% in size. Also: potency is read from the fitted curve at half-maximal effect. As to activity, negative = cell killing: % is scaled to controls: 0 for no effect and ±100 for the full control effect. The settings on record: GBM patient neurospheres viability, ATP luminescence, 48 h. Put shortly: (§2)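 Primary testing used CD133+ neurospheres from four GBM patients, seven concentrations, 48 h exposure and ATP-based viability; confirmation added three slower-growing patient lines.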

In the next experiment the test system is astro. The description is as above. The settings on record: viability, ATP luminescence, 48 h; series mostly up to 45.9 µM. In outline:
as §2

Experiment [2] in a line: qHTS assay for small molecule activators of the human pregnane X receptor (PXR) signaling pathway (AID 720659; call rule not given here; also: 0% is about no effect). (Quantitative high-throughput screening tests each substance at several concentrations.)
The next experiment concerns CASKI. The experiment is described as follows: Primary qHTS to identify gynecologic anti-cancer compounds using libraries of approved drugs and bioactive compounds (AID 1345084). Also: nearly all actives have a fitted effect of over 55% in size. Also: potency is read from the fitted curve at half-maximal effect. The settings on record: Gynecologic cancer cell panel viability, ATPlite luminescence, 48 h; series mostly up to 57.5 µM. Put shortly:
as §1

The test system of another experiment is SKOV3. The description is as above. The settings on record: Gynecologic cancer cell panel viability, ATPlite luminescence, 48 h; series mostly up to 57.5 µM. In outline:
as §1

Experiment [3] is described as follows: qHTS assay to identify inhibitors of the type 1 interferon - major histocompatibility complex class I in skeletal muscle: Counter screen cell viability and HiBit confirmation (AID 1347412). Also: nearly all actives have a fitted effect of over 60% in size. Also: potency is read from the fitted curve at half-maximal effect. As to conditions: iHSKM muscle cells + IFN-b, HiBiT or CellTiter-Glo, 24 h; Potency: HiBiT; Viability, at 45.9 µM (top of the series). In outline: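 Duplicate plates, pinned identically: one read for HiBiT-tagged endogenous HLA-B luminescence, the other for ATP-content viability via CellTiter Glo. Cells were genome-engineered human myoblasts given 4 ng/ml IFN-b; compounds 12-pt, 1:3 from 46 uM final; 24 hr exposure.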

Experiment [4] concerns the target Nuclear receptor subfamily 1 group I member 2 (Rattus norvegicus) (UniProt Q9R1A7). The experiment is described as follows: qHTS assay for small molecule activators of the rat pregnane X receptor (rPXR) signaling pathway (AID 651751; call rule not given here; also: 0% is about no effect). The settings on record: rPXR reporter cells, luciferase (One-Glo), 24 h.
[5] abbreviates: at 45.9 µM (top of the series), tumour line B.
The mark [6] stands for this setting: at 45.9 µM (top of the series), tumour line D.
Setting [7] is: at 46 µM (top of the series), tumour line A.

Nuclear receptor subfamily 1 group I member 2 (Rattus norvegicus), sequence (Q9R1A7 whole entry, looked up): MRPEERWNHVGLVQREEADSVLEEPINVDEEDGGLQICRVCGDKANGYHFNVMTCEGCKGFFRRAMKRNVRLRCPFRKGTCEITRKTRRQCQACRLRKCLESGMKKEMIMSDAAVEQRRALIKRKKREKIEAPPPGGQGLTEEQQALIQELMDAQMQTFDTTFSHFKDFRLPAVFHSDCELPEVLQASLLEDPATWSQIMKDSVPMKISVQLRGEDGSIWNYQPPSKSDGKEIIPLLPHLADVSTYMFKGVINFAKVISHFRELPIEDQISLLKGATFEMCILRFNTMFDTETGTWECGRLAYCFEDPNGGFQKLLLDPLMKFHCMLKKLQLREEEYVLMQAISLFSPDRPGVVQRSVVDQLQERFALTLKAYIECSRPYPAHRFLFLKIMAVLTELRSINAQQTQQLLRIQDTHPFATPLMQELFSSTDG

For the molecule `CC(C)CC(N(C)C)C1(c2ccc(Cl)cc2)CCC1` (stereo unspecified), the Potency entry in the experiment with CAOV3, in the experiment with Es-2, in the experiment with HeLa, in the experiment with Hek293T, in the experiment with JEG-3 and with OV90 was “inactive” throughout. In addition, the Potency entry in the experiment with PA-1, in the experiment on Tov-21-G, in the experiment with Tov112D and in the experiment with astro was “inactive” throughout. Further, the activity, negative = cell killing in experiment [1] (setting [5]) is -27.3%; in experiment [1] (setting [6]), -16.7%; in [1] (setting [7]), -28.1%.

`Fc1ccc(C(OCCN2CCN(CCCc3ccccc3)CC2)c2ccc(F)cc2)cc1`: the Potency result in the experiment on JEG-3 is “inactive”. Also, the Potency in the experiment on OV90 and in the experiment on astro was 22.4 µM (active) each time.

Turning to `O=c1[nH]c2ccccc2n1C1CCN(CCCC(c2ccc(F)cc2)c2ccc(F)cc2)CC1`, the Potency result in the experiment with Es-2, with HeLa, in the experiment on Hek293T, with JEG-3, in the experiment on PA-1 and in the experiment with Tov-21-G was “inactive” in each case. Moreover, the Potency entry in the experiment on Tov112D is “inactive”. For the same molecule, the Potency in experiment [1] (tumour line A) is 2.82 µM (active); in experiment [1] (tumour line B), 8.91 µM (active); in [1] (tumour line D), 5.62 µM (active); in the experiment on astro it was 17.8 µM (active). For the same molecule, in [2], the outcome was inactive.

In the case of `CC(C)=CCOc1c2occc2cc2ccc(=O)oc12`, the Potency result in the experiment with CAOV3, in the experiment on CASKI, in the experiment on Es-2, in the experiment on Hek293T, in the experiment on JEG-3 and in the experiment on OV90 was “inactive” each time. The Potency entry with PA-1, with Tov-21-G, with Tov112D and with astro was “inactive” in each case. For the same molecule, the results for the activity, negative = cell killing in [1] (setting [5]) and in [1] (setting [6]) were -6.14% and -22.8%, respectively. In addition, in [1] (tumour line A), the Potency is 17.8 µM (active).

For the molecule `COc1ccc(C(=O)c2c(C)n(CCN3CCOCC3)c3ccccc23)cc1`, the Potency result in the experiment on CASKI, with Es-2, in the experiment on HeLa, with Hek293T, in the experiment with JEG-3 and in the experiment with OV90 was “inactive” each time. Also, the Potency entry in the experiment with PA-1, in the experiment on Tov-21-G, in the experiment on Tov112D and with astro was “inactive” each time. The activity, negative = cell killing is -14.8% in experiment [1] (setting [5]) and -16% in [1] (setting [6]).

Take `N[C@@H]1C[C@H]1c1ccccc1`: the Potency entry in the experiment with CAOV3, with Es-2, with HeLa, in the experiment with Hek293T, with JEG-3 and in the experiment with OV90 was “inactive” throughout. The Potency result in the experiment with PA-1, in the experiment with SKOV3, in the experiment with Tov-21-G, in the experiment with Tov112D and in the experiment on astro was “inactive” each time. Besides, the activity, negative = cell killing in experiment [1] (setting [5]) was -7.72%; in experiment [1] (setting [6]), -6.02%.

On to `c1ccc2c(c1)OCC(C1=NCCN1)O2` (stereo unspecified), for which the Potency in the experiment on Hek293T is 28.2 µM (active); with PA-1, 15.8 µM (active); in the experiment with Tov-21-G, 15.8 µM (active); in the experiment on astro, 15.8 µM (active). Also, the Potency result (with JEG-3; in experiment [3]) was “inactive” each time.

For `CC[C@@H](CO)NC(=O)[C@@H]1C=C2c3cccc4[nH]cc(c34)C[C@H]2N(C)C1`, the Potency result in the experiment on CAOV3, in the experiment on CASKI, in the experiment with Es-2, in the experiment with HeLa, in the experiment on Hek293T and in the experiment on OV90 was “inactive” throughout. The Potency entry in the experiment with PA-1, in the experiment on Tov-21-G and in the experiment on Tov112D was “inactive” throughout. Moreover, in [1] (setting [7]), the activity, negative = cell killing is 16.5%.

`CCC(=O)C(CC(C)N(C)C)(c1ccccc1)c1ccccc1` (stereo unspecified): the Potency result in the experiment on Es-2, in the experiment on HeLa, in the experiment with Hek293T, in the experiment on JEG-3, in the experiment with PA-1 and in the experiment on Tov-21-G was “inactive” throughout. In addition, the Potency result in the experiment with Tov112D and with astro was “inactive” each time.

Take `C=C1C[C@@H]2[C@H](CC[C@]3(C)C(=O)CC[C@@H]23)[C@@]2(C)C=CC(=O)C=C12`: the Potency result in the experiment with CASKI, in the experiment with HeLa, with SKOV3, with Tov112D and in the experiment with astro was “inactive” throughout. Further, the Potency in experiment [1] (tumour line A) was 12.6 µM (active).

Turning to `C[C@H]1O[C@@H](O[C@H]2[C@@H](O)C[C@H](O[C@H]3[C@@H](O)C[C@H](O[C@H]4CC[C@@]5(C)[C@H](CC[C@@H]6[C@@H]5CC[C@]5(C)[C@@H](C7=CC(=O)OC7)CC[C@]65O)C4)O[C@@H]3C)O[C@@H]2C)C[C@H](O)[C@@H]1O`, the Potency with CAOV3 was 316 nM (active) and 282 nM (active); with CASKI, 398 nM (active) and 794 nM (active); with Es-2, 282 nM (active) and 100 nM (active); in the experiment with HeLa, 282 nM (active) and 89.1 nM (active); in the experiment with Hek293T, 282 nM (active) and 224 nM (active); in the experiment on OV90, 0.708 µM (active). Further, the Potency in the experiment with PA-1 is 282 nM (active) and 126 nM (active); with SKOV3, 251 nM (active) and 112 nM (active); with Tov-21-G, 112 nM (active) and 100 nM (active); in the experiment with Tov112D it was 0.0891 µM (active); in the experiment on astro it was 0.1 µM (active); in [3], 0.0497 µM (active). In addition, in [4], the max response was -1.87%. In addition, the molecule was called inactive in experiment [2].

Take `N[C@@H](Cc1ccc(N(CCCl)CCCl)cc1)C(=O)O`: the Potency result in the experiment on HeLa, in the experiment with Hek293T, with JEG-3, in the experiment with SKOV3 and in the experiment on Tov-21-G was “inactive” each time. Moreover, the max response in experiment [4] is 1.48% and 0.994%.
